MCF10A rerep: DNA re-replication induction in MCF 10a cells. MCF 10A DNA re-replication, Hoechst nuclear intensity, 48 h. Potency, µM (series often up to 46.1 µM), for inactives: at the highest dose activity, positive = re-replication, actives largely listed as activators. 2.9% of 350,000 active; further: potency means the concentration at half of the fitted maximal effect; % of control where 0% means no effect; nearly all actives have a fitted effect of over 50% in size
KB-V1 MDR tox: KB-V1 MDR subline cytotoxicity; KB-V1 MDR cells viability, CellTiter-Glo, 72 h; Potency, µM (doses to about 46.1 µM), most hits filed as cytotoxic; 3.4% of 400,000 active; further: potency means the concentration at half of the fitted maximal effect; on the % scale 0 is the no-effect control and ±100 the full control effect; nearly all actives have a fitted effect of over 60% in size
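Cells of the MDR subline KB-V1 are plated, dosed with compound at multiple concentrations, and incubated 72 h at 37 degrees C; CellTiter-Glo is then added and luminescence read after 10 min.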
SW480 rerep: inducers of DNA re-replication in SW480 colon cancer cells | 1.8% of 340,000 active | SW480 DNA re-replication, Hoechst DNA content imaging, 48 h | Potency, µM (highest dose often 46.1 µM), for the others: top-dose re-replication activation, hits mostly activators; further: potency means the concentration at half of the fitted maximal effect; % of control where 0% means no effect; nearly all actives have a fitted effect of over 55% in size
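Hoechst fluorescence of nuclei (405 nm excitation, 500-530 nm emission) measured by plate-scanning imager after 48 hr compound exposure at 37 C; re-replication scored as increased number of nuclei with elevated intensity.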
KB-3-1 tox: KB-3-1 parental cell cytotoxicity; 1.4% of 400,000 active; Potency, µM (series often up to 46.1 µM), most hits filed as cytotoxic; KB-3-1 viability, CellTiter-Glo ATP luminescence, 72 h; further: potency means the concentration at half of the fitted maximal effect; on the % scale 0 is the no-effect control and ±100 the full control effect; nearly all actives have a fitted effect of over 60% in size
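Viability of parental KB-3-1 cells, measured by CellTiter-Glo luminescence, followed a 72 h incubation at 37 °C with pinned compounds in phenol-red-free DMEM containing 10% FBS.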
KCNH2 3.1 block: KCNH2 3.1 (human) potassium channel inhibition; U2OS KCNH2 3.1, thallium flux FluxOr; hits give low values; activity change, % (tested at about 1.8 µM); 0.95% of 340,000 active;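 active means maximum activity change below -70%; inconclusive means maximum activity change from -70% to -50%; inactive means maximum activity change above -50%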;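 further: thallium influx rate constant from kinetic fluorescence after stimulation buffer; on the % scale 0 is the no-effect control and ±100 the full control effect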
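Measured as rate of thallium-driven FluxOr signal in transduced U2OS cells carrying the 3.1 channel, read kinetically for 2 min upon stimulation; values are rate constants scaled to DMSO control wells.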
KCNH2 WT inh: inhibitors of human wildtype KCNH2 potassium channel | U2OS, BacMam KCNH2, thallium flux FluxOr; hits give low values | activity change, % at 1.84 µM | 0.37% of 340,000 active;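 active means maximum activity change below -70%; inconclusive means maximum activity change between -70% and -50%; inactive means maximum activity change above -50%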; further: on the % scale 0 is the no-effect control and ±100 the full control effect
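U2OS cells transduced with wild-type KCNH2 virus are loaded with FluxOr dye for 45 min, and thallium flux is measured in kinetic reads before and after stimulation buffer. Rate constants are normalized to DMSO controls.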
Active calls of the source: *; i = inactive; ? = inconclusive; / = no result given. An excerpt weighted towards active compounds, which were near 7.6% of everything screened. Unless noted, the call rests on the fitted dose curve; in most records, active means well fitted curve in the direction sought with a large enough effect; inconclusive means small, poorly fitted or top-dose-only effect, or another doubt; inactive means no such curve, though single readings can be large; an effect the other way counts as inactive or inconclusive.

SMILES	MCF10A rerep	KB-V1 MDR tox	SW480 rerep	KB-3-1 tox	KCNH2 3.1 block	KCNH2 WT inh
Cc1nn(C)c(C)c1S(=O)(=O)N(CC(=O)NCCCN1CC(C)CC(C)C1)c1ccc(C(C)C)cc1 (centres undefined)	12%	i	19%	i	-23	50
O=c1c2cnn(-c3ccccc3)c2nc(-c2ccco2)n1-c1ccccc1	?	5.2µM*	-1%	15µM*	-10	-14
CN(C)c1ccc(-c2ccnc3c2CC(C)(C(=O)NCc2ccncc2)O3)cc1 (centres undefined)	/	i	/	i	/	/
CCCCn1nc(C(=O)NC2CCCCCC2)c2ccccc2c1=O	-7%	/	-1%	/	3	11
CCOC(=O)c1cnc2ccc(OC)cc2c1Nc1cccc(C(C)=O)c1	/	i	/	i	/	/
Cc1ccc(Nc2nc(N)nc(CN3CCc4ccccc4C3)n2)cc1	?	i	18%	i	-79*	-12
O=C(CN(Cc1ccccc1)C(=O)CCC(=O)Nc1nccs1)NCC1CCCO1 (centres undefined)	-2%	i	?	i	15	-1
Cc1ccc(S(=O)(=O)c2nc(-c3ccc(F)cc3)oc2SCC(=O)NCC2CCCO2)cc1 (centres undefined)	?	1.8µM*	0%	i	6	-3
c1ccc(Cn2c(CNc3nc4ccccc4n3CCN3CCCCC3)nc3ccccc32)cc1	?	?	?	i	?	-13
Cc1cc(C)nc(SCC(=O)c2ccc3c(c2)OCCO3)n1	15µM*	?	0%	i	-20	7
N#Cc1ccc(OCC(O)CN2CCC(C(O)(c3ccccc3)c3ccccc3)CC2)cc1 (centres undefined)	?	i	?	i	-120*	-144*
COc1ccccc1N=CC=C1OC(C)(C)C(C)(C)O1	21µM*	i	?	i	-10	4
CC(C)C[C@H]1CNC(=S)N1CC1CCN(CCCCc2ccccc2)CC1	16%	?	-4%	i	-71*	12
CCOc1ccc(C2C=C(c3cccc(OC)c3)Nc3nnnn32)cc1 (centres undefined)	/	i	/	i	/	/
Cc1cc(C)c(NC(=O)CSc2nnc(-c3ccccn3)n2N)c(Cl)c1	11%	i	-3%	i	13	-9
CCC1CCC(C(=O)NC(C(=O)NCCN(CC(C)C)CC(C)C)C(C)C)CC1 (centres undefined)	/	i	/	i	/	/
COC1CCCN(C(=O)c2ccc(OC3CCN(S(=O)(=O)N(C)C)CC3)cc2)C1 (centres undefined)	10%	?	5%	i	3	3
Cn1ncc(N=Cc2ccccc2)c1C(=O)Nc1cccc(Cl)c1	18µM*	?	?	?	/	-28
CCOC(=O)c1snc2c(=O)[nH]cnc12	?	i	5%	i	-17	1
CCc1ccc(N2CC(C(=O)Nc3ccc(C)c(S(=O)(=O)N4CCOCC4)c3)CC2=O)cc1 (centres undefined)	1%	23µM*	0%	i	12	8
O=C(c1ccco1)N1CCN(c2nnc(-c3ccccc3)c3ccccc23)CC1	-4%	16µM*	-2%	i	-15	22
O=C(CN(C1CC1)S(=O)(=O)c1ccc(S(=O)(=O)NC2CCCCC2)cc1)Nc1ccccc1	9%	i	?	?	-14	-1
COc1cccc(-c2nnc(NC(=O)c3ccccc3Br)o2)c1	-2%	i	?	?	-11	-13
CC(C)Nc1nc(N)c(C(=O)C23CC4CC(CC(C4)C2)C3)s1	23µM*	i	21%	i	-5	-1
CCc1ccccc1NC(=O)CSc1nccn1C	/	i	/	i	/	/
SMILES	MCF10A rerep	KB-V1 MDR tox	SW480 rerep	KB-3-1 tox	KCNH2 3.1 block	KCNH2 WT inh
Oc1ccc(Br)cc1-c1cc(-c2ccccc2F)[nH]n1	15%	?	13%	?	-2	-3
CCc1cc(C(=O)Cc2ccc(F)cc2)c(O)cc1O	9%	16µM*	-2%	?	1	1
CC(=O)c1cccc(NC(=O)c2sc3nc4n(c(=O)c3c2C)CCCC4)c1	4%	i	9.2µM*	i	23	14
COc1ccccc1N1CCN(c2ccc(-c3ccccc3)nn2)CC1	2.6µM*	2.1µM*	4.1µM*	2.1µM*	-5	-3
COc1ccc(C(NC(=O)c2cccnc2)c2cc(Cl)c3cccnc3c2O)cc1OC (centres undefined)	13µM*	6.5µM*	?	?	0	3
COc1ccc2c(Cn3cnc4cc([N+](=O)[O-])ccc4c3=O)cc(=O)oc2c1	9.2µM*	4.6µM*	5.8µM*	4.6µM*	-3	0
COCCCNC(=S)N1CCN(c2ccc([N+](=O)[O-])cc2)CC1	3%	16µM*	-4%	?	-17	5
c1ccc2oc(NC3=NCN(C4CCCCC4)CN3)nc2c1	2%	i	-3%	i	4	-2
CCOC(=O)C(=Cc1ccc2c(c1)OCO2)c1ccccc1	?	i	19%	i	0	3
Cc1occc1C(=O)NC(C)CCc1ccccc1 (centres undefined)	21µM*	i	1%	i	0	7
CCOc1ccc(C(=O)Nc2cccc(-c3cc4ccccc4oc3=O)c2)cc1[N+](=O)[O-]	-4%	i	0%	i	-93*	?
CC(C)=NNC(=O)c1c(O)c2ccccc2[nH]c1=O	9.2µM*	i	11%	i	5	-6
Cc1ccc(OCc2cc(C(=O)N3CCCC(C)C3)no2)cn1 (centres undefined)	/	?	/	21µM*	14	3
CC1=Nc2ccc(Br)cc2C(c2ccccc2)N1CC(=O)NN (centres undefined)	?	i	-35%	i	2	1
C=Cc1ccc(Cn2nc(-c3ccc(C)c(S(=O)(=O)N(CC)CC)c3)ccc2=O)cc1	/	i	/	i	/	/
CN(C)c1ccc(/C=C2\N=C(c3ccc(Cl)c([N+](=O)[O-])c3)NC2=O)cc1	-3%	i	7%	?	-39	-8
O=C(CCCSCCCC(=O)NN=Cc1ccccc1)NN=Cc1ccccc1	13%	i	-7%	i	13	3

Screening results: PubChem BioAssay, National Center for Advancing Translational Sciences (NCATS)
